Experimental data as given in ChEMBL document CHEMBL3988442, “University of Dundee, Small-Polar-MMV Screening Library” (2021).
The whole screen tested about 48,000 compounds, of which about 13,000 (27%) showed an effect of 50% or more. This is one part of the list.

Each compound was assayed on Wolbachia pipientis (assay: Anti-Wolbachia Cell-Based Screen). Conditions: 5 µM.
Type: functional
Set-up: scale not given: in the data most compounds retested in dose-response had high values
For `CO[C@H]1C[C@@H]2CN(C(=O)Cc3ccc(C)s3)C[C@@H]2C1`, the “Percent Effect” value was 123.2%. With `O=C(c1cc2ccccc2c(=O)[nH]1)N1CCN(CCO)CC1` the “Percent Effect” value was -3.156%. For `CN(C)c1ccc(CCCNC(=O)Nc2ccc(C#N)cc2)cc1`, the “Percent Effect” value was 14.16%. In the case of `c1cn(Cc2ccc(N3CCCN(C4CCCC4)CC3)nc2)cn1`, the “Percent Effect” value is reported as 96.41%. In the case of `CCC(Nc1nccc(C2CCCC2)n1)c1ncccc1C` (centres undefined), the “Percent Effect” value is reported as -9.409%. In the case of `Cc1ncncc1C(=O)N1CCCC1c1c(C)nn(C)c1Cl` (centres undefined), the “Percent Effect” value is reported as 95.8%. `CC(C)(C)c1cc(CN2CCOCC(O)C2)n[nH]1` (centres undefined) was tested, and the “Percent Effect” value was 40.36%. `CN1CCC(NC(=O)CCCc2cc(Cl)sc2Cl)C1=O` (centres undefined) was tested, and the “Percent Effect” value was -5.326%. For `CCCc1cc(NC2CCN(Cc3ccccn3)CC2)n2nccc2n1`, the “Percent Effect” value was 4.154%. With `CCN(CC1CCCO1)C(=O)Nc1cc(C(=O)OC)ccc1F` (centres undefined) the “Percent Effect” value was -7.432%. For `CCn1ccc(NC(=O)CCc2c(C)noc2C)n1`, the “Percent Effect” value was 94.65%. For `CC(=O)NCc1nc(CC(C)C)nn1-c1cccc(C)c1`, the “Percent Effect” value was -6.896%. `COc1ccc(C2(C(=O)N3CC(c4cccnc4)C3)CC2(C)C)cc1` (centres undefined) was tested, and the “Percent Effect” value was -12.52%. With `O=c1[nH]nc(CNCc2ccc(OC34CCCN(CC3)C4)cc2)[nH]1` (centres undefined) the “Percent Effect” value was 93.23%. In the case of `O=C(c1ccnnc1)N1C[C@@H](OCc2cccnc2)[C@H]2OCCC[C@H]21`, the “Percent Effect” value is reported as 85.61%. For `Cc1ccc(-c2nc(CN3CCc4nn(C)c(=O)cc4C3)co2)cc1`, the “Percent Effect” value was -7.957%. `O=C(c1ccncc1)N1C[C@@H]2CC[C@H](C1)N(C(=O)N1CCOCC1)C2` was tested, and the “Percent Effect” value was 7.35%. With `Cc1ccc(C(=O)NCCCS(C)(=O)=O)c(=O)[nH]1` the “Percent Effect” value was 0.8619%. In the case of `CN1CCOC(CNCc2nc(-c3cccnc3)no2)C1` (centres undefined), the “Percent Effect” value is reported as 17.39%. `Cc1cccc(C)c1NC(=O)c1cc(S(N)(=O)=O)c(C)o1` was tested, and the “Percent Effect” value was 102.4%. For `Cc1cnn(Cc2cc(F)ccc2F)c1NC(=O)C1COCCO1` (centres undefined), the “Percent Effect” value was -3.747%. `COCCNc1ccc(CC2CCCN(Cc3c[nH]cn3)C2)nn1` (centres undefined) was tested, and the “Percent Effect” value was 98.89%. For `O=c1cc(CN(Cc2ccco2)C2CC2)nc2ccc(Br)cn12`, the “Percent Effect” value was -5.391%. `O[C@@H]1C[C@H]2CN(Cc3ccccc3Cl)[C@H](Cc3ccccc3)CN2C1` was tested, and the “Percent Effect” value was 117.1%. With `CNC(=O)[C@@]12CCO[C@@H]1CCN(S(=O)(=O)c1ccc(C)cc1)C2` the “Percent Effect” value was 8.759%. `CNS(=O)(=O)c1cccc(C(C)NCc2ccc(C)o2)c1` (centres undefined) was tested, and the “Percent Effect” value was -6.612%. In the case of `CN(C)S(=O)(=O)NCc1nn(CCN2CCCC2)c(=O)c2ccccc12`, the “Percent Effect” value is reported as 91.81%. In the case of `Cl.Cl.Cn1cnc2c(N3CCCC3)nc(C3CCNCC3)cc21`, the “Percent Effect” value is reported as -10.47%. For `CN(CCO)Cc1nnc(C2CCN(C3CCCCC3)CC2)n1C`, the “Percent Effect” value was 6.504%. For `CCOC(C)c1noc(CN2CCN(Cc3cccc(F)c3)CC2)n1` (centres undefined), the “Percent Effect” value was -0.1841%. In the case of `CCN1C(=O)C[C@@H]2[C@@H]1CCN2S(=O)(=O)c1cccc(C)c1`, the “Percent Effect” value is reported as -32.48%. `CC(C)[C@H](NS(C)(=O)=O)C(=O)NCc1cc(-c2ccccc2)nn1C` was tested, and the “Percent Effect” value was 107.7%. In the case of `Cc1cc(C)n(CC2CCCN2C(=O)c2cc[nH]n2)n1` (centres undefined), the “Percent Effect” value is reported as 9.629%. `COC(=O)c1cccc(C(=O)N2CCN(c3cc(Cl)ccc3C)CC2)n1` was tested, and the “Percent Effect” value was 103.9%. `Cc1cccc(CN2C(=O)CO[C@@H]3CN(CCO)C[C@H]32)c1.O=C(O)C(F)(F)F` was tested, and the “Percent Effect” value was 23.75%. For `CCCn1nccc1-c1cnc(CC2CCN(C(C)=O)C2)cn1` (centres undefined), the “Percent Effect” value was 102.9%. `CC(C)CCN1CCc2[nH]nc(C(=O)N3CC=CC3)c2C1.O=C(O)C(F)(F)F.O=C(O)C(F)(F)F` was tested, and the “Percent Effect” value was -3.7%. `Cc1cccc(NC(=O)CN(C)C(=O)c2ccc(OC(C)C)nc2)n1` was tested, and the “Percent Effect” value was 4.087%. For `C/C=C(\C)CN1C[C@@H](NC(=O)c2ccc(O)c(Cl)c2)C[C@H]1C(=O)NCC`, the “Percent Effect” value was -9.176%. In the case of `COCCN1CCC(CNC(=O)C2(C#N)CCCCC2)CC1`, the “Percent Effect” value is reported as -10.25%. With `CCc1nccn1C1CCCN(C(=O)CCc2nc(C(C)C)no2)C1` (centres undefined) the “Percent Effect” value was 1.838%. In the case of `O=C(O)C(F)(F)F.O=C(O)C(F)(F)F.c1cnc(N2CCC3(CCN(CC4CC4)CC3)CC2)nc1`, the “Percent Effect” value is reported as -4.913%. With `Cc1n[nH]c(C)c1S(=O)(=O)N1CCC(Oc2cnccn2)CC1` the “Percent Effect” value was 120.8%. `Cc1cnc(C(=O)N2CC[C@H]3[C@@H]2CCC(=O)N3c2cccnc2)cn1.O=C(O)C(F)(F)F` was tested, and the “Percent Effect” value was 0.08604%. In the case of `CC(C)c1nc(C2CCCN2Cc2ccon2)no1` (centres undefined), the “Percent Effect” value is reported as 78.63%. For `Cc1n[nH]c(C)c1CN1CC[C@@H]2[C@@H](CCC(=O)N2CCc2c[nH]cn2)C1`, the “Percent Effect” value was -6.371%. In the case of `O=C(N[C@@H]1CN(Cc2cccs2)[C@@H]2COC[C@@H]21)C1CCC1.O=C(O)C(F)(F)F`, the “Percent Effect” value is reported as -6.502%. With `CN(CC1(O)CCCN(CCC2CCCCC2)C1=O)C1CCOCC1` (centres undefined) the “Percent Effect” value was -1.971%. `Cc1cc2ccncc2n1CC1(O)CCN(C(=O)c2cccnc2)CC1` was tested, and the “Percent Effect” value was 107.2%. In the case of `Cn1cncc1C(=O)N1CCCC(c2ccn[nH]2)C1` (centres undefined), the “Percent Effect” value is reported as 108.7%. With `CCCn1[nH]cc/c1=N\C(=O)CN1CCn2c(nnc2C2CC2)C1` the “Percent Effect” value was -10.08%. For `COCC(=O)N1CCC(c2noc3nc(C)cc(C(F)(F)F)c23)CC1`, the “Percent Effect” value was -9.714%. `CC(C)c1cc(=O)[nH]c(-c2ccccc2CN2CCC(C)(C)C2)n1` was tested, and the “Percent Effect” value was 32.6%. `CN1CC(=O)c2sc(NCCc3ccccc3)nc2C1` was tested, and the “Percent Effect” value was 91.14%. `CS(=O)(=O)NCC(=O)NCc1cccnc1-n1cnc2ccccc21` was tested, and the “Percent Effect” value was 9.043%. In the case of `Cc1cc(C(=O)N2CCCCC2C)ccc1NCCCO` (centres undefined), the “Percent Effect” value is reported as 3.863%. `O=C1N[C@@H]2CCN(C(=O)C3CC3)[C@@H]2C(=O)N1c1ccccc1` was tested, and the “Percent Effect” value was -5.528%. In the case of `Cc1noc(CCCC(=O)N2CCCCC2c2nccs2)n1` (centres undefined), the “Percent Effect” value is reported as 4.452%. For `CCc1ncnc2c1CCN(Cc1ccc3c(c1)OCO3)CC2.O=C(O)C(F)(F)F`, the “Percent Effect” value was 106.3%. For `O=C(N1CCSCC1)C1(O)Cc2ccccc2C1`, the “Percent Effect” value was 1.421%. In the case of `CSc1nc(N)cc(N2C[C@@H]3CC[C@H](C2)N(CC2CC2)C3=O)n1`, the “Percent Effect” value is reported as 1.257%. `CSCCN1CCC(NC(=O)OC(C)(C)C)CC1` was tested, and the “Percent Effect” value was -0.645%. `O=C1CCC2(CCOC2)CN1Cc1nc2ccc(Cl)cc2[nH]1` (centres undefined) was tested, and the “Percent Effect” value was -5.094%. In the case of `CC(=O)N1CCN(Cc2ccc(C(F)(F)F)c(F)c2)CC(O)C1` (centres undefined), the “Percent Effect” value is reported as -15.55%. In the case of `O=C(C1CC1)N1C[C@@H](F)[C@@H](OCc2nc3ccccc3o2)C1`, the “Percent Effect” value is reported as -16.99%. With `CN1CCCCC12CCN(C(=O)c1cccn1C)CC2.O=C(O)C(F)(F)F` the “Percent Effect” value was -9.83%. For `O=C(CC1CCCC1)N1CCC(c2noc(-c3ccccn3)n2)CC1`, the “Percent Effect” value was 138.8%. For `Cc1ncc(-c2ccccn2)c(CCNC(=O)C2CCCC2)n1`, the “Percent Effect” value was 121.3%. `CNC(=O)[C@@H](C1CC1)N1CCC[C@H]1C(=O)NCC(C)C.Cl` was tested, and the “Percent Effect” value was 5.18%. In the case of `CCNC(=O)N1CCC2(C1)c1ccccc1S(=O)(=O)N2CCC(C)C` (centres undefined), the “Percent Effect” value is reported as -10.03%. `CC(C(=O)N1CCCN(Cc2cnn(C(C)C)c2)CC1)n1ccnc1` (centres undefined) was tested, and the “Percent Effect” value was 86.84%. In the case of `Cc1ccsc1CNC(=O)Nc1ccn(CCN2CCOCC2)n1`, the “Percent Effect” value is reported as -52.79%. In the case of `CC(C)N1CCC2(CC1)CC(c1cccnc1)C(=O)N2` (centres undefined), the “Percent Effect” value is reported as -11.82%. `CCOc1ccc(CC(=O)N2C[C@H](C3CC3)[C@@H](N)C2)cc1` was tested, and the “Percent Effect” value was 13.07%. `CCc1c(C)nn(CCNC(=O)c2csc(C)n2)c1C` was tested, and the “Percent Effect” value was -30.9%. In the case of `Cc1cccc(S(=O)(=O)N2CC[C@H]3[C@H]2CCN3c2ncccn2)c1.O=C(O)C(F)(F)F`, the “Percent Effect” value is reported as -3.796%. `Cc1cc(NCC(=O)N(C)Cc2cccs2)c(C(N)=O)cc1F` was tested, and the “Percent Effect” value was 8.297%. `CSc1ccc(CNC2CCCc3c2cnn3C)cc1.Cl` (centres undefined) was tested, and the “Percent Effect” value was 78.82%. With `O=S(=O)(c1cccs1)N1Cc2nc(COCC3CC3)oc2C1` the “Percent Effect” value was 96.89%. In the case of `Fc1ccc(CCC2CCCN(Cc3c[nH]cn3)C2)c(F)c1` (centres undefined), the “Percent Effect” value is reported as -3.071%. `Cc1n[nH]c(C2CN(C(=O)c3coc(Br)c3)CCO2)n1` (centres undefined) was tested, and the “Percent Effect” value was -34.21%. For `Cc1ccnn1CC(=O)Nc1cc(-c2ccncc2)[nH]n1`, the “Percent Effect” value was -6.833%. In the case of `CC(C)C(=O)N1CCCC(c2cncc(Oc3cccnc3)n2)C1` (centres undefined), the “Percent Effect” value is reported as 130.5%. In the case of `Cc1nc(CNC2CCN(Cc3ccccc3)C2)sc1C` (centres undefined), the “Percent Effect” value is reported as -5.508%. With `O=C(c1ccoc1)N1CC[C@@H]2[C@@H](CC1)OCCN2c1cccnc1` the “Percent Effect” value was -2.409%. In the case of `CN(C)c1ccc(-c2noc([C@@H]3CCCN3)n2)cn1`, the “Percent Effect” value is reported as 4.635%. With `COc1ccc(-c2nnc(CN3CCCC3Cn3cncn3)o2)cc1` (centres undefined) the “Percent Effect” value was 93.03%. With `NC1CCN(C(=O)c2cnc(Cc3c(Cl)cccc3Cl)nc2O)C1` (centres undefined) the “Percent Effect” value was -9.17%. In the case of `CC(=O)Nc1ncc(S(=O)(=O)N2CCOCC2)s1`, the “Percent Effect” value is reported as -0.8414%. For `Cc1ncc2c(n1)CN(CC(=O)Nc1ccncc1)CC2`, the “Percent Effect” value was 3.82%. `CC(C)N(Cc1cccc(Cl)c1)Cc1nnsc1Cl` was tested, and the “Percent Effect” value was 2.005%. With `COc1c(CNCc2ccnc(N3CCCC3)c2)c(C)nn1C` the “Percent Effect” value was 5.629%. For `CCC(C)NC(=O)c1nnn(-c2ccc(Br)cc2)n1` (centres undefined), the “Percent Effect” value was 110.8%. For `CCNC(=O)C1CCN(c2nccc(C3CCCC3)n2)C1` (centres undefined), the “Percent Effect” value was -5.882%. With `O=C([C@@H]1CCCO1)N1CCN(Cc2ccncc2)c2ncccc2C1` the “Percent Effect” value was 98.82%. With `Cc1cnn(C2CN(CC(=O)NCc3ccccn3)C2)c1` the “Percent Effect” value was 0.4192%. With `O=C(CSCc1ccccn1)NCC1CC1` the “Percent Effect” value was 22.7%. With `O=c1n(CCn2cccc2)nc(C2CCNCC2)n1Cc1ccccc1` the “Percent Effect” value was -16.93%. For `CCc1nnc(C(C)N2CCN(CCC(C)(C)C)CC2)o1` (centres undefined), the “Percent Effect” value was 109.6%. With `CN1CCC(c2cccc(CCC(=O)NCC(N)=O)n2)CC1` the “Percent Effect” value was 102.3%. In the case of `CC(C)NC(=O)C1c2c(ncn2C(C)C)CCN1Cc1ccccc1.O=C(O)C(F)(F)F` (centres undefined), the “Percent Effect” value is reported as -4.449%. `O=C(C1CCCO1)N1C[C@@H]2CCN(c3cnccn3)C[C@@H]2C1.O=C(O)C(F)(F)F` (some centres undefined) was tested, and the “Percent Effect” value was 102.5%. In the case of `Cc1ncc(C)c(N2CCCC(CO)(Cc3cccc(Cl)c3)C2)n1` (centres undefined), the “Percent Effect” value is reported as -4.145%. In the case of `CN(C)c1cccc(C(=O)N2CCCC2c2ncc3c(n2)CCNC3)c1.Cl` (centres undefined), the “Percent Effect” value is reported as 118.3%.
